Data from PubChem BioAssay.
Calls of active or inactive are those of the source. Unless noted, no rule for the calls is given here.

What was measured:
[1] = test system: Wnt5a (protein binding on small-molecule microarray); test: Wnt5a binders on small-molecule microarray, primary screen, biophysical, 635/667 nm fluorescence (AID 1142); conditions: 635 nm fluorescence, higher = more signal;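 also: fluorescence read at 667 nm with signal to noise per printed feature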
[2] = cell viability in Huh7 cells, primary screen, cytotoxicity control for HCV replication inhibitor project, CellTiter-Glo luminescence, basal, 48 h (AID 1143); conditions: Huh7 HCV replicon, higher = more signal, called active from +8 up or from −8 down;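 also: Huh7 hepatoma cells carrying a hepatitis C replication reporter with no stimulus; test concentration not given here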
[3] = P. aeruginosa biofilm formation inhibitors, primary screen, PAO1 strain, BacTiter-Glo luminescence, LB-PBS (AID 1144); conditions: 12 h, higher = more signal
[4] = CREB reporter modulators without forskolin, primary screen, cell-based, PC12, CRE-LacZ reporter, unstimulated (AID 1145); conditions: no forskolin, luminescence, 4.5 h, higher = more signal, called active from +8 up or from −8 down
[5] = CREB reporter modulators under forskolin, primary screen, cell-based, PC12, CRE-LacZ reporter, forskolin-stimulated (AID 1146); conditions: luminescence, 4.5 h, higher = more signal, called active from +8 up or from −8 down;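 also: PC12 cells with 6xCRE LacZ reporter stimulated by forskolin 10 µM; beta-galactosidase reporter signal reflecting CREB driven transcription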
[6] = target: Streptavidin (Streptomyces avidinii) (UniProt P22629); test: streptavidin binders on small-molecule microarray, primary screen, artefact control for SMM compound annotation, biophysical, 635/667 nm fluorescence (AID 1147); conditions: streptavidin binding, higher = more signal;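 also: signal reflects streptavidin binding to arrayed compounds as a control protein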
[7] = small-molecule binders of probe aInhba, primary screen, biochemical, small-molecule microarray, 635/667 nm fluorescence (AID 1148); conditions: higher = more signal;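 also: score merges 667nm spot fluorescence with signal-to-noise for antibody binding to printed compounds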
Torsin-1A (Homo sapiens) [8] = target: Torsin-1A (Homo sapiens) (UniProt O14656); test: torsin A binders from cell lysate, primary screen, small-molecule microarray, wild-type, 635/667 nm (AID 1149); conditions: COS7 hTOR1A-WT lysate, 635 nm fluorescence, higher = more signal
Torsin-1A (Homo sapiens) [9] = target: Torsin-1A (Homo sapiens) (UniProt O14656); test: small-molecule binders of mutant TOR1A in lysate, primary screen, cell lysate, small-molecule microarray, COS7 lysate, 635/667 nm fluorescence (AID 1150); conditions: COS7 hTOR1A mutant lysate, 635 nm fluorescence, higher = more signal;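 also: score pools 667 nm emission and signal to noise measuring lysate protein binding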
[10] = test system: Sonic hedgehog protein (Shh); test: small-molecule binders of Shh protein, primary screen, biochemical, small-molecule microarray, 635/667 nm fluorescence (AID 1151); conditions: small-molecule microarray binding, 635 nm fluorescence; higher = more signal;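 also: Shh protein binding to compounds spotted on small-molecule microarray slides; score combines spot fluorescence intensity with signal-to-noise across triplicate slides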
[11] = E. coli DRC41 culture turbidity changes, primary screen, E. coli filamentation inducer project, strain DRC41, OD650, 48 h (AID 1152);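 also: E. coli MC1000 strain DRC41 lacking acrAB efflux pump and sulA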; conditions: E. coli DRC41 (acrAB sulA), higher = more signal, called active from +8 up or from −8 down
[12] = small-molecule binders of probe aLefty1, primary screen, biochemical, small-molecule microarray, 635/667 nm fluorescence (AID 1153); conditions: higher = more signal;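 also: score merges spot fluorescence with signal-to-noise ratio from the scanned slide images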
[13] = PSAC antagonists in infected red cells, primary screen, cell-based, P. falciparum Indochina, OD700, 1 h (AID 1154); conditions: P. falciparum Indochina infected RBC osmotic lysis, higher = more signal, called active from +8 up or from −8 down
[14] = PSAC antagonists in infected red cells, primary screen, cell-based, P. falciparum Indochina, OD700, 2 h (AID 1155);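 also: lysis reports solute entry through the parasite surface anion channel PSAC; channel blockers reduce lysis of infected cells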; conditions: P. falciparum Indochina infected erythrocytes, osmotic lysis OD700; higher = more signal, called active from +8 up or from −8 down
[15] = osmotic lysis modulators in infected erythrocytes, primary screen, PSAC antagonist project, cell-based, P. falciparum Indochina, OD700, 3 h (AID 1156); conditions: higher = more signal, called active from +8 up or from −8 down
[16] = PSAC antagonists in infected red cells, primary screen, cell-based, P. falciparum Indochina, OD700, 18 h (AID 1157); conditions: P. falciparum Indochina infected erythrocytes, osmotic lysis OD700, 18 h; higher = more signal, called active from +8 up or from −8 down
[17] = modulators of S6 phosphorylation in cells, primary screen, cell-based, A549, cytoblot, luminescence, serum-stimulated (AID 1158); conditions: A549 phospho-S6 cytoblot, 5 h, higher = more signal;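 also: serum-stimulated A549 lung adenocarcinoma cells; signal is phosphorylated S6 detected by cytoblot immunostaining with HRP secondary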
[18] = target: NADPH oxidase 2 (Homo sapiens) (UniProt P04839); test: NOX2-dependent H2O2 signal modulators, primary screen, NOX inhibitor project, cell-based, HEK293-NOX2, PMA-stimulated, Amplex Red fluorescence (AID 1159); conditions: 45 min, higher = more signal, called active from +8 up or from −8 down; also: test concentration not given here
[19] = target: NADPH oxidase 4 (Homo sapiens) (UniProt Q9NPH5); test: NOX4-dependent H2O2 signal modulators, primary screen, NOX inhibitor project, cell-based, HEK293-NOX4, tetracycline-induced, Amplex Red fluorescence (AID 1160); conditions: 45 min, higher = more signal, called active from +8 up or from −8 down
[20] = target: NADPH oxidase 5 (Homo sapiens) (UniProt Q96PH1); test: NOX5-dependent H2O2 signal modulators, primary screen, NOX inhibitor project, cell-based, HEK293-NOX5, Amplex Red fluorescence (AID 1161); conditions: HEK293-NOX5, ionomycin, 45 min, higher = more signal
NADPH oxidase 5 (Homo sapiens), sequence (Q96PH1 whole entry, looked up): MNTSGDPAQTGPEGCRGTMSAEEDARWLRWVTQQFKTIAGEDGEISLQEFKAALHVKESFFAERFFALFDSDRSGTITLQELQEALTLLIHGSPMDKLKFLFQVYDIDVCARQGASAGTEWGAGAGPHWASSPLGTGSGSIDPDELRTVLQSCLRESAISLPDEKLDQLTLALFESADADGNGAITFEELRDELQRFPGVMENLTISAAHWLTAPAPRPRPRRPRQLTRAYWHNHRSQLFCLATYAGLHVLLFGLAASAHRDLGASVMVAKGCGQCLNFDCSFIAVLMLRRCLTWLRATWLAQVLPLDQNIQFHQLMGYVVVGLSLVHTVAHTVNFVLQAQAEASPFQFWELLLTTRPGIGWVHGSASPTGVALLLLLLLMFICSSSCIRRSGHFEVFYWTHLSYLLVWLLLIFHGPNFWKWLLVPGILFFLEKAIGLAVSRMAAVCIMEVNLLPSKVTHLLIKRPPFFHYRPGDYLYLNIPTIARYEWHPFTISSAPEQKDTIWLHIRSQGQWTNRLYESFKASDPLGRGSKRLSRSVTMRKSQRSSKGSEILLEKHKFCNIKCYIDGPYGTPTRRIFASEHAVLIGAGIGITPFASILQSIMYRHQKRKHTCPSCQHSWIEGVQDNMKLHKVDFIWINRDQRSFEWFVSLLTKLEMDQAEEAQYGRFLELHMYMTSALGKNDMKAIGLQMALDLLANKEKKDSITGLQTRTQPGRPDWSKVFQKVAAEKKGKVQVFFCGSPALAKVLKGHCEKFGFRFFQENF

Torsin-1A (Homo sapiens), sequence (O14656 whole entry, looked up): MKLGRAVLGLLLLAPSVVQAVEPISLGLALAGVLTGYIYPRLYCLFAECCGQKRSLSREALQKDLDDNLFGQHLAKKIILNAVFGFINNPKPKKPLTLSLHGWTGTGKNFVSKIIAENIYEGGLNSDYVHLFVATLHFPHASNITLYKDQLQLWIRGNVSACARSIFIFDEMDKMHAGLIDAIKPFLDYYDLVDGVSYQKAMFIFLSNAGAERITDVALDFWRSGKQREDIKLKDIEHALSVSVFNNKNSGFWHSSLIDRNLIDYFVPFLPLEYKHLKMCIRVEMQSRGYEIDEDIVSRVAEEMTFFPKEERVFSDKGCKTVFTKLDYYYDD
NADPH oxidase 2 (Homo sapiens), sequence (P04839 whole entry, looked up): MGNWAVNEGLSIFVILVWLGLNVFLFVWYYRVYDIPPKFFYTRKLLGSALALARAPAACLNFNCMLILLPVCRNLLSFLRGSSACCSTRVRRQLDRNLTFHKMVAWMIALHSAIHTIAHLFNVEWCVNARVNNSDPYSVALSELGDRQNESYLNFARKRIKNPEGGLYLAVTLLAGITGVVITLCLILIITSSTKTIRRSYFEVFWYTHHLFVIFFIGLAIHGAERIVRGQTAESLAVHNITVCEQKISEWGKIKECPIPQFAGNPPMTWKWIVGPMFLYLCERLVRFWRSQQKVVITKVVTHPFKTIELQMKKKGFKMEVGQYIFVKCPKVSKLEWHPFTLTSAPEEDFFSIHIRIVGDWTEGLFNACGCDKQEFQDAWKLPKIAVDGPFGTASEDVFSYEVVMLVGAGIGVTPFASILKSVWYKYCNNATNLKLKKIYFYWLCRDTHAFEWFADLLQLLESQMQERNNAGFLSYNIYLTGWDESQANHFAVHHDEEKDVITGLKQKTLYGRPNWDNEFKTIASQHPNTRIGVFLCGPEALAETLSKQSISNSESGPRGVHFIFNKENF
Streptavidin (Streptomyces avidinii), sequence (P22629 whole entry, looked up): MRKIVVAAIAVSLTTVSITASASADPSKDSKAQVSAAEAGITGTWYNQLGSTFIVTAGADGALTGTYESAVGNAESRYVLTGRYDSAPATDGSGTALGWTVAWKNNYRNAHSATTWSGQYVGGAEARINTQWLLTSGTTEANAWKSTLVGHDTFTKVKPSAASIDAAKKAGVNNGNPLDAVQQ
NADPH oxidase 4 (Homo sapiens), sequence (Q9NPH5 whole entry, looked up): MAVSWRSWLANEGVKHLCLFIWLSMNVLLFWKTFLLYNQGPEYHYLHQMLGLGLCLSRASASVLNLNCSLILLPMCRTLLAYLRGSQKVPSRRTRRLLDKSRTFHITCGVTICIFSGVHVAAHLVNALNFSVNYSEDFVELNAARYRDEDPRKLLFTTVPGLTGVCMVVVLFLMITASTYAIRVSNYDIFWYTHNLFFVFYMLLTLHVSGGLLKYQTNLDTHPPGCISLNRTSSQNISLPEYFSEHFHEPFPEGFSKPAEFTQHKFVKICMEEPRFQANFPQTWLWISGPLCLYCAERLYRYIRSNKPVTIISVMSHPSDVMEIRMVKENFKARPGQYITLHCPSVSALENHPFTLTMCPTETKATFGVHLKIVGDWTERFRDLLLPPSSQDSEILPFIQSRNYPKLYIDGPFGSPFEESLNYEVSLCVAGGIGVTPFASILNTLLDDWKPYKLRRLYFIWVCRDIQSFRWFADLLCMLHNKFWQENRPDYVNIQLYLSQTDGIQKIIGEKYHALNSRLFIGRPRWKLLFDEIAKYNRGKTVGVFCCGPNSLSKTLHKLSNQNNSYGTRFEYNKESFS

With C=CCC(OC(C)=O)[C@@H]1[C@@H](N(Cc2ccc(-c3cccc(C(F)(F)F)c3)o2)C(=O)Cc2ccc(F)cc2)c2cc(OCCCO)ccc2N1C(=O)Cc1ccc2ccccc2c1 (stereo not given in full) the composite z-score [1] was -0.268, the z-score [2] was -0.229 (inactive) and the z-score [3] was -1.1 (inactive). For the same molecule, the z-score [4] was -0.374 (inactive), the z-score [5] was 0.767 (inactive) and the composite z-score [6] was -0.426. It also gave a composite z-score [7] of -0.114, a composite z-score (Torsin-1A (Homo sapiens) [8]) of -0.761 and a composite z-score (Torsin-1A (Homo sapiens) [9]) of -0.673. For the same molecule, the composite z-score [10] was 0.404, the z-score [11] was -0.985 (inactive) and the composite z-score [12] was 0.0919. For the same molecule, the z-score [13] was 1.1 (inactive), the z-score [14] was 0.135 (inactive) and the z-score [15] was -0.554 (inactive). For the same molecule, the z-score [16] was -0.135 (inactive), the z-score [17] was -0.37 and the z-score [18] was -1.03 (inactive). For the same molecule, the z-score [19] was 0.896 (inactive) and the z-score [20] was 0.736.
For CC(C)=CCCC(C)=CC(O)C1C=CC2C(=O)NC(=O)C2N1Nc1ccc(Cl)cc1Cl (stereo not given), the composite z-score [1] was 0.623, the z-score [2] was -1.64 (inactive) and the z-score [3] was -0.815 (inactive). For the same molecule, the z-score [4] was 0.822 (inactive), the z-score [5] was 0.501 (inactive) and the composite z-score [6] was 1.26. For the same molecule, the composite z-score [7] was -0.0035, the composite z-score (Torsin-1A (Homo sapiens) [8]) was -0.0743 and the composite z-score (Torsin-1A (Homo sapiens) [9]) was 0.622. The composite z-score [10] was 0.737, the z-score [11] was -2.85 (inactive) and the composite z-score [12] was 0.544. The z-score [13] was 7.58 (inactive), the z-score [14] was 1.61 (inactive) and the z-score [15] was -0.519 (inactive). The z-score [16] was 1.39 (inactive), the z-score [17] was -0.498 and the z-score [18] was -1.84 (inactive). The z-score [19] was -5.04 (inactive) and the z-score [20] was -1.53.
For O=C(NC1CC1)[C@@H]1c2ccccc2C(=O)N(CC23CC4CC(CC(C4)C2)C3)[C@H]1c1ccc(CO)cc1, the composite z-score [1] was 0.659, the z-score [2] was -1.29 (inactive) and the z-score [3] was -0.88 (inactive). For the same molecule, the z-score [4] was 0.0026 (inactive), the z-score [5] was -0.049 (inactive) and the composite z-score [6] was 0.189. For the same molecule, the composite z-score [7] was 0.0697, the composite z-score (Torsin-1A (Homo sapiens) [8]) was 0.197 and the composite z-score (Torsin-1A (Homo sapiens) [9]) was 0.833. The composite z-score [10] was 1.88, the z-score [11] was 0.268 (inactive) and the composite z-score [12] was 0.284. For the same molecule, the z-score [13] was 1.56 (inactive), the z-score [14] was 0.464 (inactive) and the z-score [15] was 1.48 (inactive). The z-score [16] was 0.181 (inactive), the z-score [17] was 0.268 and the z-score [18] was 0.507 (inactive). For the same molecule, the z-score [19] was 0.157 (inactive) and the z-score [20] was 0.412.
For C=CCNC(=O)[C@@H]1[C@H]2C(=O)O[C@H](c3ccccc3)[C@H](c3ccccc3)N2[C@H](c2ccc(OCCO)cc2)[C@@]12C(=O)Nc1ccc(C#CC3(O)CCCCCC3)cc12, the composite z-score [1] was 0.407, the z-score [2] was -5.36 (inactive) and the z-score [3] was -1.17 (inactive). The z-score [4] was 0.155 (inactive), the z-score [5] was 0.856 (inactive) and the composite z-score [6] was 0.981. For the same molecule, the composite z-score [7] was 0.0082, the composite z-score (Torsin-1A (Homo sapiens) [8]) was 0.507 and the composite z-score (Torsin-1A (Homo sapiens) [9]) was 0.827. The composite z-score [10] was 0.938, the z-score [11] was 0.668 (inactive) and the composite z-score [12] was 0.239. For the same molecule, the z-score [13] was 4.16 (inactive), the z-score [14] was 0.444 (inactive) and the z-score [15] was 1.02 (inactive). The z-score [16] was -0.882 (inactive), the z-score [17] was 1.35 and the z-score [18] was 0.385 (inactive). The z-score [19] was -1.05 (inactive) and the z-score [20] was -1.63.
